Potency data for one compound are collected here from PubChem BioAssay AID1970 (National Center for Advancing Translational Sciences (NCATS), 2009).

Records with an inconclusive call do not appear. Calls of active or inactive are those of the source. Calls follow the shape of the dose curve; as a rule, active = well fitted inhibition curve with a large enough effect; inconclusive = small, poorly fitted or top-dose-only effect; inactive = flat fitted curve, though single readings scatter.

The test addresses Dual specificity protein kinase CLK4 (Homo sapiens) (UniProt Q9HAZ1). Description: Confirmation Assay for Inhibitors of CDC-like Kinase 4 (Kinase-Glo Assay). To be noted: recombinant Clk4, Kinase-Glo ATP depletion luminescence. On the procedure: NIH Molecular Libraries Probe Production Centers Network [MLPCN] NIH Chemical Genomics Center [NCGC] MLPCN Grant: 1R03MH084827-01 Assay Submitter (PI): Tom Misteli NCGC Assay Overview: Clk4 (Invitrogen, cat# PV3839) was assayed using ATP and the RS repeat peptide (AnaSpec cat # 61722) as substrates. Following the Clk4 reaction, the remaining ATP levels were detected using Promega Kinase-Glo technology wherein the remaining ATP from the kinase reaction is detected using Ultra-Glo luciferase and D-luciferin which generates a bioluminescence signal from the ATP.
NCGC Assay Protocol Summary: Two uL/well of substrate-buffer solution (100 uM RS peptide, 1 uM ATP, 25 mM Tris pH7.5, 10 mM MgCl2, 0.5 mM EGTA, 2.5 mM DTT, 0.01% Triton X-100 final concentration) was dispensed into 1536-well, assay plates (Greiner, solid white medium-binding plates) with Aurora Discovery BioRAPTR Flying Reagent Dispenser (FRD; Beckton-Dickenson). Using a Kalypsys pin tool equipped with a 1536-pin tool, 23 nL of compound solution was transferred to the assay plate. […] Luminescence was detected with the ViewLux plate reader (Perkin Elmer, Waltham, MA) after 5 min incubation using a 5 second exposure time and 2x binning.
(In Kinase-Glo more light means more ATP remaining.)

Sequence of Dual specificity protein kinase CLK4 (Homo sapiens) (Q9HAZ1 whole entry, looked up): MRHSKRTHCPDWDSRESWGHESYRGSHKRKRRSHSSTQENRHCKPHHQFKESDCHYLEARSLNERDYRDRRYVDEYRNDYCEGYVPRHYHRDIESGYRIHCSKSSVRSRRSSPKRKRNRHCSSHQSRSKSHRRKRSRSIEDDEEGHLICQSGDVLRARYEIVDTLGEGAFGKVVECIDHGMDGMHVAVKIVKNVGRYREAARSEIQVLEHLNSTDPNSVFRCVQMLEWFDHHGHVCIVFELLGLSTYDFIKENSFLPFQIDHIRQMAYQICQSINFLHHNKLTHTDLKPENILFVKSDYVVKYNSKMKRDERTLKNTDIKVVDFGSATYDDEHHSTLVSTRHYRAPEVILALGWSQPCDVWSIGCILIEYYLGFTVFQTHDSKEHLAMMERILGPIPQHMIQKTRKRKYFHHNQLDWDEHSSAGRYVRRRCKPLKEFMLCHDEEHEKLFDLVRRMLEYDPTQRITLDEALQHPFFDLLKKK

As for `COc1ccc2c(c1)[nH]c1c(C)nccc12`, the Potency was 67.1 nM (active).
